Reference: the supplement of paper PMC11417369
± gives the standard deviation of the averaged measurements. The full ranking holds about 25,000 sequences; the median of “ln(normalized median fluorescence intensity)” is about 7.9, and the highest 2% start at about 11. What follows is part of a selection rich in the highest values, with near analogues and random picks from the rest.

What follows are sequences tested on PfAP2-I AP2 domain 3 (GST-tagged) (assay: gcPBM binding intensity (ln(normalized median fluorescence intensity)); higher = stronger DNA binding).
Method in brief: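 GST-fused DNA-binding domains of P. falciparum, expressed in E. coli, were applied at about 25 μg on average for 1 h to an Agilent 4 × 180k array of primer-extended double-stranded 36-bp intergenic genomic probes and negative controls. Binding intensity is the highest Masliner-normalised natural-log median intensity across replicate spots of either probe orientation, measured with Alexa488 anti-GST antibody and a 488 nm scan.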

Sequence	gcPBM binding intensity (ln)
ATATATATATATAGTGCACACTTAAGAATATAAAGA [CACACA_site4771]	11.5 ± 0.27
ATATATCTTTATATAGTGCATTAAATATGTTGTAAT [GTGCAC_site9953]	11.5 ± 0.54
ATATATCATAATAAAAGTACTTATATATTTTATATA [XGTACX_site560]	7.59 ± 0.33
AATATTTATAAATTTACACACACACCGGTGAACATA [CACACA_site8579]	7.79 ± 0.57
ACTTCATTTTTTTTATGTACACAGAAGATTTACAAA [XGTACX_site4021]	8.44 ± 0.47
ATACATACATATGTATGTACGTATGTATGTATGTAT [XGTACX_site3853]	8 ± 0.2
AAAAGTCTCTTTTTAGTGCACATTTTATTTAAATAT	11.32 ± 0.078
TATATGTATGTATGTACACACAAAAAATGGAATATA [CACACA_site3717]	7.93 ± 0.35
ATATAATAAATGTAGGTGCATAAAAATATTTTGTTA [GTGCAC_site9780]	11 ± 0.45
ATTTTTTTTTTTTTATGTACATATAGGTGCAAATCA [XGTACX_site6748]	11.3 ± 1
TATATATATATATAGGTGCAATATTGAAAAAATATC [GTGCAC_site9535]	11.3 ± 0.47
AAAATAGCTGTATAGAGTACATATAAATAATGTTGT [XGTACX_site5692]	7.57 ± 0.58
TATAATTATATTTGGAGTACAAATTTTTTTTTTTTT [XGTACX_site7494]	7.765 ± 0.007
AAAGTGTTAACCTAATCTTTAGTTTTTAAACAATAT [CACACA_negctrl_site841]	7.49 ± 0.59
ATATATAATTCCCAAGTGCATTTATTTTAATTATTA	10.2 ± 0.12
TTAATATTAATATATTGTACATATATGCACATATTT [XGTACX_site6569]	9.1 ± 0.18
TTTTCTTGGTTCAGTGTGCACTTATATATATATATA	10.3 ± 0.2
TATCAATATTAAAAAGTGCAAAATAAAATATAAAAT [GTGCAC_site9486]	10.7 ± 0.23
GTTTATTGATTTATTTGTACTTATATATATATTTCA [XGTACX_site5098]	8.07 ± 0.63
TATACAAGTATATAGGTGCATATATAAGTATATATT [GTGCAC_site9994]	10.5 ± 0.53
TAAACAAATAAATATTGTACATTTTTTCCTTTTAAT [XGTACX_site5594]	7.38 ± 0.39
ATATGTATGTATTTATTATTGTGCATTGTATTTATA [CACACA_negctrl_site664]	9.36 ± 0.38
ATATCGGGTGCATTAACACACATTTATTTGAATAAA [CACACA_site2350]	11.7 ± 0.79

Sequence	gcPBM binding intensity (ln)
TTAATAATTAATTATAGTACACATTTATATTAATAA [XGTACX_site190]	7.915 ± 0.064
ATTATCAATATGAAGGTGCATTTAAATAATATTTAC	11.3 ± 0.7
TTATTATTATTACTAGTGCATTAATTATATATGTAA	11.6 ± 0.49
TAAAAATTAAAAAGGGTGCAAAAAAAAAAAAAAAAA [GTGCAC_site9733]	11 ± 0.61
TTTTTATTTTTTGTCTGTACATATATAAATTTATTA [XGTACX_site1525]	7.88 ± 0.47
AAACACACACACAAATGTACATATATATATATATTT [XGTACX_site5090]	7.92 ± 0.51
TATATATATATATATGTGCACTGGACATATTTTTAT [GTGCAC_site9721]	10.09 ± 0.099
GCTATTAATTTATAAGCACACAATATAAATATATAT [CACACA_site2251]	8.46 ± 0.057
AAATAAAATAATAAAACATGCAAAAATAATGATTTA [TGCATGCA_site415]	7.71 ± 0.76
CATTAAAATATGAGATGTACACAATATCTATTATAT [XGTACX_site4979]	7.82 ± 0.51
TTACTTAATAGACACACACACAAAAAAAAAAAAAAA [CACACA_site6572]	8.12 ± 0.49
ATTTTCTTTTCCATAGTGCAATATAATTATCCATCA [GTGCAC_site9547]	11.3 ± 0.39
CACCCTTTACACAAGGTGCATACTTTATTATATTTT [GTGCAC_site9778]	9.305 ± 0.049
ACCCTATTTATATATACACACACATATATAAATAAA [CACACA_site8980]	8.24 ± 0.36
ATATTTTTTACTATTACACACAAGGGATTATTATTT [CACACA_site3915]	7.99 ± 0.69
GTTTCCTTAATATTCACACACATATATATAATATAT [CACACA_site1856]	8.22 ± 0.54
ATTTATGGAAAAAGAACACACAATCAAACAAAAATA [CACACA_site3707]	8.01 ± 0.57
AGAATAATAAAATGGGTGCAATAGTTTTTTTTTTTT [GTGCAC_site9823]	11.2 ± 0.44
TAAAATATGTCATGGGTGCTTCTTTTTATACCTATG [GTGCAC_site9888]	8.49 ± 0.38
TTTTTTTTTTTTGAAACATGCATTGTTTTATTCTTA [TGCATGCA_site15]	7.99 ± 0.85
AAAATAAAATAAAAGTGTACGTTTTAAGAACATTGA [XGTACX_site2382]	7.76 ± 0.48
ATCATTTTTAATAAATGTACAAGTTTTAAAAAAAAA [XGTACX_site7340]	7.7 ± 0.6
ATATATATTTCTTAAAGTACATAATAATAAAAATAT [XGTACX_site8981]	7.79 ± 0.44

Sequence	gcPBM binding intensity (ln)
GTATATATCTAAAAATATATATATATATATATATAT [CACACA_negctrl_site788]	9.37 ± 0.72
TATTAATTATATTTATGTACATAATCATATTATTAT [XGTACX_site7938]	7.66 ± 0.39
ATTATGCACCAACACACACACACACTCCTAAAAAAT [CACACA_site8822]	11.4 ± 0.95
CCATTTGATAATAATGCACACCACATATATTTATAT [CACACA_site9002]	11 ± 0.4
AGTATTATATTTGTATGTACGTAGTAATATATAAAA [XGTACX_site528]	7.86 ± 0.6
ATACTTTTAATATGCACATGCAAATATGAAATATCG [TGCATGCA_site603]	9.22 ± 0.39
ATTATGTATACATAAACACACATATATATAAAAAAA [CACACA_site262]	7.92 ± 0.64
TTCAATAGTAAGTATACACACATATATATATATAAA [CACACA_site2687]	7.82 ± 0.47
ATTAATGATTTTTGTTGTACATTATTAATTTACATT [XGTACX_site544]	7.83 ± 0.46
ACTCAAACCTTTAGAGTGCAAAAAAAAAAAAAAAAA [GTGCAC_site9952]	10 ± 0.21
TACAGAAATTTATATATATATATATATATATATATA [XGTACX_negctrl_site209]	9.39 ± 0.54
AAGTATTTTTTTACATGTACATATATATATATATAT [XGTACX_site5065]	9.4 ± 0.56
AGAAGAAATATGTAAAAAATTTTATATTCACACACA [GTGCAC_negctrl_site441]	8.15 ± 0.33
AAATAAATACATAATACATGCATATTTAATATATAG [TGCATGCA_site135]	7.93 ± 0.25
TAATATAATCTGAGTGCACACAAATAAATAAACATA [CACACA_site8032]	10.5 ± 0.14
TTATTATTATATGAATGTACTTAAAAATACATTTTG [XGTACX_site2959]	7.43 ± 0.49
TAATTTTCAATAATTTGTACATAATTTTTATAAATT [XGTACX_site8133]	7.49 ± 0.3
AGTTGCATACATTGAAGTACAGAACATTTATATATA [XGTACX_site240]	7.86 ± 0.44
TCACATTTTGGACACGTGCACATATATTTGATACAT	9.48 ± 0.33
TTTATCATGAACAGAAGTACATTTATATCAATGTCT [XGTACX_site6470]	7.5 ± 0.47
TTTATTTGGACATATACACACTTAAATATGTTTATT [CACACA_site6021]	7.59 ± 0.47
TCTTATTTAAAAATAGCACACATTATATATATATAT [CACACA_site8916]	9.44 ± 0.26
ATATATATATAATTATATAAAATATATCATATGTTA [XGTACX_negctrl_site47]	8.76 ± 0.16

Sequence	gcPBM binding intensity (ln)
TGCCATCATATCATAGGTACACAAACATATAAAGAA [XGTACX_site4137]	8.22 ± 0.82
AAATAAATAAATAGAGTGCATATATATATATATTTT	10.01 ± 0.042
ATATATATATAAAGTTGTACATTTTTTATTTTTTCA [XGTACX_site7847]	9.09 ± 0.16
TTATCGGTATAATATAGTACATATAGATATATAATA [XGTACX_site1440]	7.7 ± 0.39
ACTATTAAGAATAAAGAAATATGTAATTGTATTTAA [CACACA_negctrl_site516]	7.43 ± 0.59
AGTTATAAACATATGTGTACTTATAAAAACATATAG [XGTACX_site3268]	7.87 ± 0.47
ATTTTTTTTTTTTTTTTTTTTGCACCATAAAATAAT [CACACA_negctrl_site1324]	11.2 ± 0.56
TCTATTTTTTATATGGTGCATTGTTCTTATTAATAT [GTGCAC_site9392]	10.8 ± 0.71
ATATATTACAAATGGAGTACTAAAAATATTCTATAT [XGTACX_site6669]	8.02 ± 0.38
TATAATTTAAAATACACACACATATATATAATATAT [CACACA_site2000]	7.71 ± 0.47
GTATAATATTTTAATGCACACACACTAATAAAAAAA [CACACA_site8939]	11.1 ± 0.76
GGAAATAATATTATTACACACCAAAATGTATAAAAA [CACACA_site4036]	8.36 ± 0.85
GTATTATATATATAGGTGCATATATATATATAAATA [GTGCAC_site9787]	10.6 ± 0.33
ATTTATAATGATTTTTTTAGTAATCTTGTTATTTTT [XGTACX_negctrl_site373]	7.38 ± 0.54
TTTATTTTATTCACTATCATAAGCAAAACTTAAACA [GTGCAC_negctrl_site287]	7.6 ± 0.4
ATTAATTAAAATAGTTGTACAATCAAAAAAACAAAA [XGTACX_site7660]	8.15 ± 0.64
TTTTATTTCTTTGCACCATTTTAAATACAAACAAAT [CACACA_negctrl_site1553]	11.1 ± 0.79
TTACATACAATTGGTGTGCACATATATATATATATA	10.29 ± 0.049
TTCATTAAAGTTATTACACACAGTTCTTCAACCAAA [CACACA_site7613]	7.88 ± 0.46
TATGTCCATATTTCCACACACATATTATTTTTATAT [CACACA_site3798]	8.18 ± 0.53
AATTTTTTTTTTAGACGTACAAGAAAAAACAAAAAA [XGTACX_site4990]	8.15 ± 0.55
GTATTATTTTATGATGCATGTGTATTTCATATATGC [TGCATGCA_site660]	7.74 ± 0.49
